We go through ten compounds from PubChem BioAssay.

A short description of assay [1]: viability loss in pontine glioma line – cell-based, SU-DIPG-XVII, MIPE5.0, CellTiter-Glo, qHTS, dose response (AID 1347060).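 As to AC50: cells exposed to compound for 48 hours before viability readout.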 The conditions noted are these: CellTiter-Glo ATP luminescence. In general terms: ATP-based viability assays read luminescence as a measure of living cells.
Assay [2] is described as follows: viability loss in pontine glioma line – cell-based, SU-DIPG-XIII, MIPE5.0, CellTiter-Glo, qHTS, dose response (AID 1347064; cut-off not given, nearly all actives have AC50 up to about 23 µM;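 as to AC50: cells exposed to compound for 48 hours before the viability read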). The conditions noted are these: CellTiter-Glo ATP luminescence.
Assay [3] can be described thus: JHH-DIPG-1 glioma cell viability, MIPE5.0 library, CellTiter-Glo luminescence, qHTS (AID 1347067).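 Also: cells exposed to compound for 48 hours before readout.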 Conditions: JHH-DIPG-1 glioma viability, CellTiter-Glo ATP luminescence.
Assay [4] in a line: growth inhibition of DIPG cells – cell-based, MIPE5.0 library, qHTS (AID 1347068; cut-off not given, nearly all actives have IC50 up to about 30 µM;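 as to IC50: cells exposed to compound for 48 hours before viability readout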). The conditions noted are these: SU-DIPG-XXV viability.
Assay [5] in a line: P. berghei load reduction in hepatocytes – cell-based, HepG2, luciferase luminescence, HepG2 viability, primary screen (AID 624349; in the data active = parasite load remaining mostly below about 12%, no sharp cut-off; inactive = mostly above about 10%;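 also: 100% = mean of DMSO negative control wells on the same plate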). The conditions noted are these: P. berghei liver stage in HepG2, luciferase luminescence, concentration not given here; parasite load remaining: stronger effect = lower value; viability: measured here: HepG2 viability without parasites.
The subject of assay [6] is Hepatitis C virus NS3 helicase. Briefly: blockers of NS3h binding to ssDNA – biochemical, fluorescence polarization, LOPAC1280 library, primary screen (AID 687035; in the data active = inhibition above about 37%). The conditions noted are these: Purified HCV NS3 helicase, Cy5-dT15 ssDNA binding fluorescence polarization; stronger effect = higher value; concentration not given here. Background: In fluorescence polarisation assays a small probe gives low polarisation when free and higher when bound to something large.

The nature of assay [7]: compounds altering Cy5-DNA-NS3h complex signal – biochemical, LOPAC1280, artefact control for HCV NS3 helicase inhibitor project (AID 687037; call rule not given here). Conditions: Cy5-DNA-NS3h complex fluorescence interference counterscreen. (A counterscreen serves to expose hits that act by an unwanted route or on another target.)
The nature of assay [8]: viability loss in pontine glioma line – cell-based, SU-DIPG-XXV, MIPE5.0, CellTiter-Glo, qHTS, dose response (AID 1347065).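 Also: cells exposed to compound for 48 hours before ATP readout.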 The conditions noted are these: CellTiter-Glo ATP luminescence.
A short description of assay [9]: viability loss with induced miR-34 in A549 – imaging, A549 dox-inducible miR-34, nuclei and caspase counts, primary screen (AID 1347080;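 active = compounds whose cell count with miR-34 switched on is under 0.7 times the count with it off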). The conditions noted are these: A549 miR-34 inducible, Hoechst nuclei count, 48 h.
The nature of assay [10]: blockers of cellular phospholipid synthesis – cell-based, LOPAC library, screen 4, primary screen (AID 1347384; call rule not given here). Conditions: animal cells, phospholipid biosynthesis inhibition screen; at 10 µM.
The nature of assay [11]: galactose survival enhancers in mitochondrial complex I cybrids – cell-based, galactose medium, ATP luminescence, primary screen (AID 1645843;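 active = z-score of at least 1.8 in each of two replicates, scored against plate mean and spread of sample wells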;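 also: positive z means more ATP and so rescue of galactose-driven cybrid death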). Conditions: complex I mutant cybrid cells, 72 h, stronger effect = higher value.
A short description of assay [12]: MELAS cybrid and Rieske KO viability enhancers – cell-based, MELAS cybrids, Rieske KO mouse fibroblasts, CellTiter-Glo, primary screen (AID 1508586;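 active = mean z-score across replicates of 1.96 or higher in either the MELAS or the Rieske mutant cell line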;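 also: z relative to plate mean and SD of compound and empty wells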). Conditions: low glucose.
Where [13] appears, read: stronger effect = lower value, cell number ratio, induced over uninduced.
Setting [14] is: measured here: relative caspase fold change +Dox/-Dox.
Setting [15] is: measured here: total cells with miR-34 induction, stronger effect = lower value.
The mark [16] stands for this setting: measured here: total cells without miR-34 induction.
[17] abbreviates: MELAS cybrid survival, CellTiter-Glo 48 h, stronger effect = higher value.
[18] abbreviates: Rieske KO mouse fibroblast survival, CellTiter-Glo 72 h.

Usually viability stands for a per cent measure of how many cells are alive, often set against a control. As a reminder, the inhibition is the percentage by which the read-out fell short of the control. By AC50 is commonly meant the concentration at which the activity in the assay is half-maximal. What is called IC50 is the point on the concentration scale where inhibition reaches its midpoint.

Molecules are shown by their SMILES. Where “and” joins values, the source holds several entries; their conditions need not be identical. Equal values may be shown once. Records with an inconclusive call do not appear. Calls of active or inactive are those of the source. Unless noted, the limit is not given here; nearly all actives have AC50 up to about 26 µM.

As for `C[C@@]1(c2ncncc2F)NC(=O)c2cc(-c3cn[nH]c3)ccc21`, the outcome in [1], in assay [2], in assay [3] and in [4] was inactive.
On to `O=[N+]([O-])c1ccc(-c2nc(-c3ccc(F)cc3)c(-c3ccncc3)[nH]2)cc1`, for which, in assay [5], the parasite load remaining is 29.6% (inactive). Moreover, in [5], the viability was found to be 67.5%. In assay [6], the inhibition is 1% (inactive). Besides, the fluorescence ratio (interference) in assay [7] is 1 (inactive). The figures for the AC50 in assay [1], in assay [2] and in assay [8] were 26.3 µM (active), 18.6 µM (active) and 26.3 µM (active), respectively. The outcome in [4] and in assay [10] was inactive. For the same compound, the fold change in assay [9] (setting [13]) is 1.15 (inactive) and 0.939 (inactive); in [9] (setting [14]), 1.13 and 1.14. For the same compound, the cell count in assay [9] (setting [15]) is 4420 and 5750; in assay [9] (setting [16]) it was 3850 and 6120. The z-score in assay [11] was -0.155 (inactive).
Turning to `O=C(CCl)Nc1cccc(NC2=NS(=O)(=O)c3ccccc32)c1`, the results for the AC50 in assay [1], in assay [2] and in assay [3] were 11.8 µM (active), 9.34 µM (active) and 5.25 µM (active), respectively.
For `C[C@@H]1O[C@@H](O[C@@H]2\C=C/C=C\C=C/C=C\C[C@H](C)OC(=O)/C=C\[C@H]3O[C@@H]3C[C@H](O)C[C@]3(O)C[C@@H](O)[C@@H](C(=O)O)[C@H](C2)O3)[C@H](O)[C@H](N)[C@@H]1O`, the outcome in [1], in assay [2], in [3] and in assay [4] was inactive.
In the case of `COc1ccc2c(C(=S)N(C)CC(=O)O)cccc2c1C(F)(F)F`, the outcome in assay [1], in [2], in [3] and in [4] was inactive.
In the case of `O=C(Nc1ccc2c(=O)cc(-c3nn[nH]n3)oc2c1)c1ccc(OCCCCc2ccccc2)cc1`, the outcome in assay [1], in assay [2], in [8] and in assay [4] was inactive. Moreover, the fold change in assay [9] (setting [13]) was 0.988 (inactive); in assay [9] (setting [14]) it was 0.807. Besides, the values for the cell count in [9] (setting [15]) and in assay [9] (setting [16]) were 7750 and 7840, respectively. The z-score in [12] (setting [17]) was -0.481 (inactive); in assay [12] (setting [18]) it was -0.277.
Take `Cc1nn(C)c(COc2ccc(N3CCN(S(=O)(=O)N(C)C)CC3)cc2)c1-c1cccc2c(CCCOc3cccc4ccccc34)c(C(=O)O)n(CCN3CCOCC3)c12`: the AC50 in assay [1] was 14.8 µM (active); in assay [2], 18.6 µM (active); in assay [3], 18.6 µM (active). The compound was called inactive in [4].
Consider `Cc1nc(NC(=O)N2CCCC2C(N)=O)sc1-c1ccnc(C(C)(C)C(F)(F)F)c1` (stereo not drawn), for which the concentration at half-maximal activity (AC50) is 5.25 µM (active) in [1], 2.63 µM (active) in [2] and 2.35 µM (active) in [8]. Also, in assay [4], the IC50 is 13.2 µM (active). The fold change in assay [9] (setting [13]) was 0.937 (inactive); in assay [9] (setting [14]), 0.696. Moreover, the values for the cell count in [9] (setting [15]) and in assay [9] (setting [16]) were 5770 and 6170, respectively. Further, the values for the z-score in [12] (setting [17]) and in assay [12] (setting [18]) were -0.255 (inactive) and -0.201, respectively.
Consider `Cc1cc2c(F)c(Oc3ncnn4cc(OCC(C)OC(=O)C(C)N)c(C)c34)ccc2[nH]1` (stereo not drawn), for which the AC50 in assay [1] and in [2] was 16.6 µM (active) in each case. In addition, the fold change was 1.09 (inactive) in assay [9] (setting [13]) and 0.564 in assay [9] (setting [14]). Also, the values for the cell count in assay [9] (setting [15]) and in [9] (setting [16]) were 4840 and 4460, respectively. Also, the z-score in assay [12] (setting [17]) is 0.128 (inactive); in assay [12] (setting [18]), 1.06.
In the case of `COc1ccc(Oc2cc(NCCC(F)(F)F)c3ncc(-c4ccc(C(=O)NC5CC5)c(C)c4)n3n2)c(F)c1F`, the figures for the AC50 in assay [1] and in assay [8] were 0.059 µM (active) and 0.372 µM (active), respectively.
